# Laboratory results taken from PubChem BioAssay (EPA / NIEHS).
# Active and inactive are the calls of the source. Rule for the calls: active = hit-call score of the fitted dose curve at least 0.9, where 1 is the maximum; inactive = score below 0.9.
# Assays:
# [1] = ATG_E_Box_CIS: Attagene CIS-FACTORIAL HepG2 Assay for human Enhancer Box (E-box) (AID 2282936); settings: HepG2 E-box cis-reporter transcription, actives raise or lower the signal
# How it was run: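 Fluorescent reporter fragments separated by capillary electrophoresis gave the signal; mRNA came from HepG2 cells transfected with cis-element reporters and treated 24 h. Curves fitted bidirectionally relative to DMSO controls.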
# [2] = ATG_M_61_CIS: Attagene CIS-FACTORIAL HepG2 Assay for M61 Transcription Factor (Internal Marker) (AID 2282937); settings: HepG2 Attagene CIS-FACTORIAL M61 internal marker reporter; actives raise or lower the signal
# How it was run: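 Cells were transfected with reporter units under cis-regulatory promoters, treated with chemicals for 24 h, then lysed for RNA. Reporter transcripts were quantified by RT-PCR and capillary electrophoresis, and activity was fitted bidirectionally against DMSO.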
# [3] = ATG_EGR_CIS: Attagene CIS-FACTORIAL HepG2 Assay for human Early Growth Response 1 (EGR1) (AID 2282938); settings: HepG2 Attagene CIS-FACTORIAL EGR reporter mRNA; actives raise or lower the signal
# How it was run: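 Endogenous TF activity in HepG2 liver cells was gauged through cis-promoter reporter constructs transiently transfected. After 24 h dosing, reporter mRNA was quantified by RT-PCR and capillary electrophoresis, and curves fitted in both directions versus DMSO.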
# [4] = ATG_M_19_CIS: Attagene CIS-FACTORIAL HepG2 Assay for M19 Transcription Factor (Internal Marker) (AID 2282939); settings: HepG2 Attagene CIS-FACTORIAL M19 internal marker reporter; actives raise or lower the signal
# How it was run: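 Readout: fluorescent reporter-transcript fragments by capillary electrophoresis after RT-PCR. Human HepG2 liver cells carried transfected MRTU constructs reporting endogenous transcription-factor activity; exposure 24 h. Gain or loss of signal fitted relative to DMSO.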
# [5] = ATG_ERE_CIS: Attagene CIS-FACTORIAL HepG2 Assay for Estrogen Response Element (ERE) (AID 2282940); settings: HepG2 ERE cis-reporter, Attagene RNA transcript; actives raise or lower the signal
# How it was run: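 Readout: reporter mRNA induction by RT-PCR, FAM-labelled primer extension, HpaI digestion and capillary electrophoresis, 24 h after dosing transfected HepG2 cells. Endogenous transcription factors act on cis-element-regulated reporters. Gain or loss fitted against DMSO.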
# [6] = ATG_Ets_CIS: Attagene CIS-FACTORIAL HepG2 Assay for human Erythroblast Transformation Specific (ETS) (AID 2282941); settings: HepG2 ETS cis-reporter transcription, actives raise or lower the signal
# How it was run: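 Endogenous transcription factor activity read as reporter mRNA via RT-PCR and capillary electrophoresis, with gain or loss fitted bidirectionally against DMSO. Human HepG2 liver cells, transiently transfected CIS reporter constructs, 24 h exposure.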
# [7] = molecular target: Hepatocyte nuclear factor 3-beta (Homo sapiens) (UniProt Q9Y261); experiment: ATG_FoxA2_CIS: Attagene CIS-FACTORIAL HepG2 Assay for human Forkhead box A2 (FOXA2) (AID 2282942); settings: HepG2 cis-reporter transcription factor activity, 24 h; actives raise or lower the signal
# Chain of Hepatocyte nuclear factor 3-beta (Homo sapiens) (Q9Y261 whole entry, looked up): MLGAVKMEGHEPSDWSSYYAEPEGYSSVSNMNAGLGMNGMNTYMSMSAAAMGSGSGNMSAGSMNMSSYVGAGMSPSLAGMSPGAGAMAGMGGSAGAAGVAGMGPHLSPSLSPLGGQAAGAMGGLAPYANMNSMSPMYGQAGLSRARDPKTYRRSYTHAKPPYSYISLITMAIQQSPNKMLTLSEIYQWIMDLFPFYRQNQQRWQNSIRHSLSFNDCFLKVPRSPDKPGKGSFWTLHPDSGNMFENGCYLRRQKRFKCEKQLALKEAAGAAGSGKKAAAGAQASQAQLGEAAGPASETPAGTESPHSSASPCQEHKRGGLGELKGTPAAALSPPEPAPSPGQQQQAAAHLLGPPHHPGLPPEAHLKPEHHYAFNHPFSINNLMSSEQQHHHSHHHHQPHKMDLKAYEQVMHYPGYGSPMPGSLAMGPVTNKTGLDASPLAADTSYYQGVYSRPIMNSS
# How it was run: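 Endogenous transcription factor activity was read in HepG2 cells carrying transiently transfected cis-promoter reporter units. After 24 h dosing, reporter mRNA was quantified by RT-PCR and capillary electrophoresis, and values fitted bidirectionally versus DMSO.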
# [8] = ATG_FoxO_CIS: Attagene CIS-FACTORIAL HepG2 Assay for human Forkhead box O (FoxO) (AID 2282943); settings: HepG2 Attagene cis-reporter, FoxO element, mRNA; actives raise or lower the signal
# How it was run: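 Endogenous transcription factor activity read from multiplexed cis-promoter reporter transcripts in transiently transfected HepG2, 24 h after dosing. Reporter RNA measured via RT-PCR plus capillary electrophoresis of FAM-labeled products; gain or loss relative to DMSO.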
# [9] = ATG_GLI_CIS: Attagene CIS-FACTORIAL HepG2 Assay for human Zinc Finger Protein GLI1 (AID 2282945); settings: HepG2, Attagene cis-factorial reporter mRNA, GLI element; actives raise or lower the signal
# How it was run: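 Bidirectional curve fits relative to DMSO, using reporter mRNA levels from RT-PCR plus capillary electrophoresis. Cells were HepG2 transiently carrying cis-regulated reporter constructs, harvested 24 h after dosing.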
# [10] = ATG_GATA_CIS: Attagene CIS-FACTORIAL HepG2 Assay for human GATA Binding Protein (AID 2282944); settings: HepG2 GATA cis-element reporter, Attagene multiplex mRNA; actives raise or lower the signal
# How it was run: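 Read-out: fluorescent reporter mRNA fragments resolved by capillary electrophoresis after RT-PCR. Human liver HepG2 cells carried transiently transfected cis-regulated reporter constructs; chemicals incubated 24 h; gain or loss of signal fitted relative to DMSO.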
smiles,measurement,setting,value
O=C1CCCCCCCCCCCCCCCO1,outcome,[1],inactive
same,outcome,[2],inactive
same,outcome,[3],inactive
same,outcome,[4],inactive
same,outcome,[5],inactive
same,outcome,[6],inactive
same,outcome,[7],inactive
same,outcome,[8],inactive
same,outcome,[9],inactive
CC[C@H]1OC(=O)[C@H](C)[C@@H](O[C@H]2C[C@@](C)(OC)[C@@H](O)[C@H](C)O2)[C@H](C)[C@@H](O[C@@H]2O[C@H](C)C[C@H](N(C)C)[C@H]2O)[C@](C)(O)C[C@@H](C)C(=NOCOCCOC)[C@H](C)[C@@H](O)[C@]1(C)O,outcome,[1],inactive
same,outcome,[2],inactive
same,outcome,[3],inactive
same,outcome,[4],inactive
same,AC50,[5],37.6 µM (active)
same,outcome,[6],inactive
same,outcome,[7],inactive
same,outcome,[8],inactive
same,outcome,[9],inactive
C=CC(=O)OCCOC(=O)C=C,AC50,[1],27.3 µM (active)
same,outcome,[2],inactive
same,AC50,[3],27.4 µM (active)
same,outcome,[4],inactive
same,outcome,[5],inactive
same,AC50,[6],27.2 µM (active)
same,outcome,[7],inactive
same,outcome,[8],inactive
same,outcome,[9],inactive
OC1OCCOC1O (stereo unspecified),outcome,[1],inactive
same,outcome,[2],inactive
same,outcome,[3],inactive
same,outcome,[4],inactive
same,outcome,[6],inactive
same,outcome,[7],inactive
same,outcome,[8],inactive
same,outcome,[10],inactive
same,outcome,[9],inactive
CNC(=S)NN,outcome,[1],inactive
same,outcome,[2],inactive
same,outcome,[3],inactive
same,outcome,[4],inactive
same,outcome,[6],inactive
same,outcome,[7],inactive
same,outcome,[8],inactive
same,outcome,[10],inactive
same,outcome,[9],inactive
CCCCCCCC(C)=O,outcome,[1],inactive
same,outcome,[2],inactive
same,outcome,[3],inactive
same,outcome,[4],inactive
same,outcome,[6],inactive
same,outcome,[7],inactive
same,outcome,[8],inactive
same,outcome,[10],inactive
same,outcome,[9],inactive
CC(C)(C)C1CCCCC1=O (stereo unspecified),outcome,[1],inactive
same,outcome,[2],inactive
same,outcome,[3],inactive
same,outcome,[4],inactive
same,outcome,[6],inactive
same,outcome,[7],inactive
same,outcome,[8],inactive
same,outcome,[10],inactive
same,outcome,[9],inactive
C=C[Si](OC(C)=O)(OC(C)=O)OC(C)=O,outcome,[1],inactive
same,outcome,[2],inactive
same,outcome,[3],inactive
same,outcome,[4],inactive
same,outcome,[6],inactive
same,outcome,[7],inactive
same,outcome,[8],inactive
same,outcome,[10],inactive
same,outcome,[9],inactive
CCc1nccnc1C,outcome,[1],inactive
same,outcome,[2],inactive
same,outcome,[3],inactive
same,outcome,[4],inactive
same,outcome,[6],inactive
same,outcome,[7],inactive
same,outcome,[8],inactive
same,outcome,[10],inactive
same,outcome,[9],inactive
FC(F)(F)C(=NOCC1OCCO1)c1ccc(Cl)cc1,outcome,[1],inactive
same,outcome,[2],inactive
same,outcome,[3],inactive
same,outcome,[4],inactive
same,outcome,[6],inactive
same,outcome,[7],inactive
same,outcome,[8],inactive
same,outcome,[10],inactive
same,outcome,[9],inactive
CC(=O)OCC(=O)[C@@]12N=C(C)O[C@@H]1C[C@H]1[C@@H]3CCC4=CC(=O)C=C[C@]4(C)[C@H]3[C@@H](O)C[C@@]12C,outcome,[1],inactive
same,outcome,[2],inactive
same,outcome,[3],inactive
same,outcome,[4],inactive
same,AC50,[5],34.2 µM (active)
same,outcome,[6],inactive
same,outcome,[8],inactive
same,outcome,[10],inactive
same,outcome,[9],inactive
Cc1cc(C)c(C)c(C)c1,outcome,[1],inactive
same,outcome,[2],inactive
same,outcome,[3],inactive
same,outcome,[4],inactive
same,outcome,[5],inactive
same,outcome,[6],inactive
same,outcome,[8],inactive
same,outcome,[10],inactive
same,outcome,[9],inactive
CC(C)C1=CC2=CC[C@@H]3[C@](C)(CCC[C@@]3(C)C(=O)O)[C@H]2CC1,outcome,[1],inactive
same,outcome,[2],inactive
same,AC50,[3],60.3 µM (active)
same,outcome,[4],inactive
same,outcome,[5],inactive
same,outcome,[6],inactive
same,outcome,[8],inactive
same,AC50,[10],54.1 µM (active)
same,outcome,[9],inactive
O=C1c2ccccc2C(=O)C1c1nc2ccccc2c(Br)c1O,outcome,[1],inactive
same,outcome,[2],inactive
same,outcome,[3],inactive
same,outcome,[4],inactive
same,outcome,[6],inactive
same,AC50,[7],1.26 µM (active)
same,outcome,[8],inactive
same,outcome,[10],inactive
same,outcome,[9],inactive
O=C1CCCC1,outcome,[1],inactive
same,outcome,[2],inactive
same,outcome,[3],inactive
same,outcome,[4],inactive
same,outcome,[6],inactive
same,outcome,[7],inactive
same,outcome,[8],inactive
same,outcome,[10],inactive
same,outcome,[9],inactive
CC=CCO,outcome,[1],inactive
same,outcome,[2],inactive
same,outcome,[3],inactive
same,outcome,[4],inactive
same,outcome,[6],inactive
same,outcome,[7],inactive
same,outcome,[8],inactive
same,outcome,[10],inactive
CCCCC(CC)CCC(CC(C)C)OS(=O)(=O)O (stereo unspecified),outcome,[1],inactive
same,outcome,[2],inactive
same,outcome,[3],inactive
same,outcome,[4],inactive
same,outcome,[5],inactive
same,outcome,[6],inactive
same,outcome,[8],inactive
same,outcome,[10],inactive
same,outcome,[9],inactive
O=C1C=CC(=O)O1,outcome,[1],inactive
same,outcome,[2],inactive
same,outcome,[3],inactive
same,outcome,[4],inactive
same,outcome,[6],inactive
same,outcome,[7],inactive
same,outcome,[8],inactive
same,outcome,[10],inactive
same,outcome,[9],inactive
OCCN(CCO)c1ccccc1,outcome,[1],inactive
same,outcome,[2],inactive
same,outcome,[3],inactive
same,outcome,[4],inactive
same,outcome,[5],inactive
same,outcome,[6],inactive
same,outcome,[8],inactive
same,outcome,[10],inactive
same,outcome,[9],inactive
OC1CCCC1,outcome,[1],inactive
same,outcome,[2],inactive
same,outcome,[3],inactive
same,outcome,[4],inactive
same,outcome,[6],inactive
same,outcome,[7],inactive
same,outcome,[8],inactive
same,outcome,[10],inactive
same,outcome,[9],inactive
c1ccc2c(c1)ccc1ncccc12,outcome,[1],inactive
same,outcome,[2],inactive
same,outcome,[3],inactive
same,outcome,[4],inactive
same,outcome,[5],inactive
same,outcome,[6],inactive
same,outcome,[8],inactive
same,outcome,[10],inactive
same,outcome,[9],inactive
CCC(=O)Oc1ccc(/C(CC)=C(\CC)c2ccc(OC(=O)CC)cc2)cc1,AC50,[1],20.4 µM (active)
same,outcome,[2],inactive
same,AC50,[3],45.1 µM (active)
same,outcome,[4],inactive
same,AC50,[5],0.0825 µM (active)
same,outcome,[6],inactive
same,outcome,[8],inactive
same,AC50,[9],51.5 µM (active)
NCCCN1CCN(CCCN)CC1,outcome,[1],inactive
same,outcome,[2],inactive
same,outcome,[3],inactive
same,outcome,[4],inactive
same,outcome,[6],inactive
same,outcome,[7],inactive
same,outcome,[8],inactive
same,outcome,[10],inactive
same,outcome,[9],inactive
[Cl][Bi]([Cl])([c]1ccccc1)([c]1ccccc1)[c]1ccccc1,AC50,[1],3.68 µM (active)
same,outcome,[2],inactive
same,AC50,[3],6.3 µM (active)
same,outcome,[4],inactive
same,outcome,[6],inactive
same,outcome,[7],inactive
same,AC50,[8],4.47 µM (active)
same,outcome,[10],inactive
same,outcome,[9],inactive
O=C(O)c1cc2ccccc2nc1C(=O)O,outcome,[1],inactive
same,outcome,[2],inactive
same,outcome,[3],inactive
same,outcome,[4],inactive
same,outcome,[6],inactive
same,outcome,[7],inactive
same,outcome,[8],inactive
same,outcome,[10],inactive
same,outcome,[9],inactive
CCCCCCCCCCCCCCCC(=O)OCC,outcome,[1],inactive
same,outcome,[2],inactive
same,outcome,[3],inactive
same,outcome,[4],inactive
same,outcome,[5],inactive
same,outcome,[6],inactive
same,outcome,[8],inactive
same,outcome,[10],inactive
same,outcome,[9],inactive
C[Si](C)(CCCN)O[Si](C)(C)CCCN,outcome,[1],inactive
same,outcome,[2],inactive
same,outcome,[3],inactive
same,outcome,[4],inactive
same,outcome,[6],inactive
same,outcome,[7],inactive
same,outcome,[8],inactive
same,outcome,[10],inactive
same,outcome,[9],inactive
